Source: the antibiotic and cytotoxicity screens of Wong et al. (2023)
Hit rate of the full screen: of about 39,000 compounds, about 3,300 (8.5%) were called active. Many of the other results were omitted from the sample, so actives are more common in it than they were.

test system: HepG2; experiment: cytotoxicity call (relative viability < 0.9); conditions: 10 µM

Structure (SMILES) | cytotoxicity call
O=c1[nH]c(=O)c2ccccc2[nH]1 | inactive
C[C@H]1CN([C@@H](C)CO)C(=O)Cc2cc(NC(=O)CCCCCC(=O)Nc3ccccc3N)ccc2O[C@@H]1CN(C)CC1CCCCC1 | inactive
NC(=O)CN1C(=O)C(=O)c2cc(Cl)ccc21 | inactive
O=C(C[C@@H]1CC[C@@H]2[C@H](COC[C@H](O)CN2S(=O)(=O)c2ccc(F)cc2)O1)NCc1ccc(Cl)c(Cl)c1 | inactive
O=C(N/N=C/[C@H](O)[C@@H](O)[C@H](O)[C@H](O)CO)c1ccccc1O | inactive
C[C@H]1CN([C@@H](C)CO)C(=O)c2c(c3ccccc3n2C)-c2ccccc2CO[C@@H]1CN(C)Cc1cccc(C(=O)O)c1 | inactive
Nc1nc(F)nc2c1ncn2[C@@H]1O[C@H](COP(=O)(O)O)[C@@H](O)[C@@H]1O | inactive
C[C@H](CO)N1C[C@H](C)[C@H](CN(C)C(=O)Nc2ccc(C(F)(F)F)cc2)Oc2ncc(C3=CCCC3)cc2C1=O | inactive
COc1cccc(CN(C)C[C@H]2OCc3ccccc3-c3c(n(C)c4ccccc34)C(=O)N([C@@H](C)CO)C[C@@H]2C)c1 | inactive
CCOC(=O)c1c(CN2CCN(Cc3ccccc3)CC2)n(-c2ccccc2)c2cc(Br)c(OC)cc12 | inactive
Cc1ccc(S[C@]2(C(=O)NCC(C)C)CC(=O)N(C3Cc4ccccc4C3)[C@@H]2c2ccc(CO)cc2I)cc1 | inactive
Cc1cccnc1[C@@H](NC(=O)C1CCN(Cc2ccc(Oc3ccccc3)cc2)CC1)c1ccc(F)cc1 | inactive
C[C@H]1CN([C@@H](C)CO)C(=O)c2cc(NS(=O)(=O)c3ccccc3)ccc2O[C@H]1CN(C)Cc1ccc(Oc2ccccc2)cc1 | inactive
C[C@@H]1CCCCO[C@H](CN(C)Cc2ccc(Cl)c(Cl)c2)[C@@H](C)CN([C@@H](C)CO)C(=O)c2cc(NC(=O)Cc3ccccc3)ccc2O1 | inactive
C[C@H](CO)N1C[C@H](C)[C@H](CN(C)S(=O)(=O)c2ccc(Cl)cc2)Oc2ccc(NC(=O)Nc3cccc4ccccc34)cc2CC1=O | active
C[C@@H]1CN([C@@H](C)CO)C(=O)c2cc(N(C)C)ccc2O[C@@H](C)CCCCO[C@@H]1CN(C)C(=O)Nc1ccc(C(F)(F)F)cc1 | active
C[C@@H]1CN([C@H](C)CO)C(=O)Cc2cc(NC(=O)CCC(F)(F)F)ccc2O[C@@H]1CN(C)Cc1ccc(Oc2ccccc2)cc1 | active
C[C@@H]1CN([C@H](C)CO)C(=O)c2cccc(NS(C)(=O)=O)c2O[C@@H]1CN(C)S(=O)(=O)c1cccs1 | inactive

Structure (SMILES) | cytotoxicity call
C[C@@H]1CCCCO[C@H](CN(C)C(=O)Nc2cccc3ccccc23)[C@@H](C)CN([C@H](C)CO)C(=O)c2cc(NS(=O)(=O)c3cccs3)ccc2O1 | inactive
CNC[C@@H]1Oc2cc(C#CCN(C)C)ccc2S(=O)(=O)N([C@H](C)CO)C[C@@H]1C | inactive
CN(C)CC(=O)N[C@H]1CC[C@H](CC(=O)NCCN2CCCCC2)O[C@H]1CO | inactive
CCCOc1ccc(C(=O)OCCN(CC)CC)cc1N.Cl | inactive
CS(C)(=O)=O | active
C[C@H](CO)N1C[C@H](C)[C@@H](CN(C)Cc2ccc(Cl)c(Cl)c2)OCCCC[C@H](C)Oc2ccc(NC(=O)Nc3ccc4c(c3)OCO4)cc2C1=O | inactive
C[C@@H]1CN([C@H](C)CO)C(=O)c2cc(NC(=O)Nc3ccccc3)ccc2O[C@H]1CN(C)Cc1ccc(C(F)(F)F)cc1 | active
Cc1cncc2cccc(S(=O)(=O)NCCN(C/C=C/c3ccc(Br)cc3)C/C=C/c3ccc(Br)cc3)c12 | inactive
COc1ccc(S(=O)(=O)N(C)C[C@@H]2OCCCC[C@@H](C)Oc3ccc(NS(=O)(=O)c4cn(C)cn4)cc3C(=O)N([C@@H](C)CO)C[C@H]2C)cc1 | inactive
C[C@H](CO)N1C[C@H](C)[C@H](CN(C)C(=O)C2CCCCC2)OCCCC[C@H](C)Oc2ccc(NS(=O)(=O)c3cccs3)cc2C1=O | inactive
Cc1ccc(S(=O)(=O)N(C)C[C@@H]2Oc3ccc(NC(=O)Cn4cnnn4)cc3CC(=O)N([C@H](C)CO)C[C@@H]2C)cc1 | inactive
C[C@@H]1CN([C@@H](C)CO)C(=O)c2cc(NS(=O)(=O)c3cccs3)ccc2O[C@H]1CN(C)Cc1ccncc1 | inactive
C[C@H](CO)N1C[C@H](C)[C@@H](CN(C)C(=O)NC2CCCCC2)Oc2ccc(NC(=O)Nc3ccc(C(F)(F)F)cc3)cc2CC1=O | inactive
C[C@@H]1CCCCO[C@H](CN(C)C(=O)Nc2ccc(C(F)(F)F)cc2)[C@H](C)CN([C@@H](C)CO)C(=O)c2cc(NC(=O)CCC(F)(F)F)ccc2O1 | active
C[C@@H]1CN([C@@H](C)CO)C(=O)Cc2cc(NC(=O)Nc3ccc4c(c3)OCO4)ccc2O[C@H]1CN(C)C(=O)Nc1ccc(C(F)(F)F)cc1 | inactive
CC(C)(C)S(=O)N1Cc2cc(C(=O)NCc3ccc(Oc4ccccc4)cc3)nc(-c3cccc(-c4cccc(F)c4)c3)c2[C@@H]1CCO (some centres not stated) | active
C[C@@H]1CN([C@H](C)CO)C(=O)c2cc(NC(=O)Nc3ccc(F)cc3)ccc2O[C@@H](C)CCCCO[C@H]1CN(C)Cc1ccc2c(c1)OCO2 | active
